Reference: PubChem BioAssay (NCATS)
Inconclusive results are not listed. The source made the active and inactive calls. Calls come from the whole dose curve; as a rule, active = well fitted curve in the direction sought with a large enough effect; inconclusive = small, poorly fitted or top-dose-only effect, or another doubt; inactive = no such curve, though single readings can be large; an effect the other way counts as inactive or inconclusive.

Key:
[1] = biological target: Glutathione peroxidase 1 (Homo sapiens) (UniProt P07203); test: Primary qHTS Assay for Inhibitors of Recombinant Selenoprotein Glutathione Peroxidase 1 (GPX1) (AID 1845191); conditions: recombinant GPX1, GR-coupled NADPH fluorescence, 15 min; series mostly up to 27.7 µM; note: nearly all actives have a fitted effect of over 65% in size; for activity, negative = inhibition: % is set by controls: 0 for no effect and ±100 for the full control effect
Procedure, shortened: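 GR-coupled readout: NADPH consumption tracked by fluorescence, ex 340/em 450 nm, at t=0 and after 15 min at RT. Final mix 10 nM GPX1, 1 mM GSH, 0.5 mM CHP, 0.5 mM NADPH, 100 nM GR, 0.01% BSA, following 30 min enzyme–compound preincubation.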

[2] = biological target: Phospholipid hydroperoxide glutathione peroxidase GPX4 (Homo sapiens) (UniProt P36969); test: Primary qHTS Assay for Inhibitors of Recombinant Selenoprotein Glutathione Peroxidase 4 (GPX4) (AID 1845192); conditions: recombinant GPX4, GR-coupled NADPH fluorescence, 15 min; series mostly up to 27.8 µM; note: nearly all actives have a fitted effect of over 65% in size
Procedure, shortened: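 Steps: GPX4 plus compound, 30 min RT; add GR/GSH/NADPH master mix; start with cumene hydroperoxide; read 340/450 nm fluorescence at 0 and 15 min. Finals were 200 nM GPX4, 1 mM GSH, 0.5 mM CHP, 0.5 mM NADPH, 100 nM GR.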

[3] = biological target: Luciferin 4-monooxygenase (Photinus pyralis) (UniProt P08659); test: Primary firefly luciferase (FLuc) qHTS assay for identification of artifact compounds. (AID 1845220); conditions: purified firefly luciferase, luminescence, 5 min; series mostly up to 54.1 µM; note: nearly all actives have a fitted effect of over 60% in size
Procedure, shortened: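 Titrated compounds were incubated 15 min at RT, protected from light, with luciferin and ATP at 10 uM; reaction started with 10 nM FLuc, luminescence imaged at 5 min, and concentration-response fitted by Hill equation.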

[4] = Primary fluorescence-based thiol-reactive (MSTI) qHTS assay for identification of artifact compounds. (AID 1845221); conditions: MSTI thiol-reactivity probe, 1 h; series mostly up to 53.8 µM;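 note: thiol-reactive compounds lower the probe fluorescence signal; nearly all actives have a fitted effect of over 65% in size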
Procedure, shortened: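 Thiol-reactive compounds detected by quenching of 4 uM MSTI fluorescence (525/598 nm) after 1 h room-temperature dark incubation in PBS pH 7.4, 2% DMSO. qHTS titration; percent inhibition Hill-fitted against Acetyl-MSTI/MSTI controls.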

[5] = system: Nanoluciferase (engineered Oplophorus gracilirostris luciferase); test: Primary Nanoluciferase (NLuc) qHTS assay for identification of artifact compounds. (AID 1845222); conditions: NLuc-conditioned medium, Nano-Glo luminescence, 5 min; series mostly up to 54.1 µM;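 note: NLuc secreted into diluted conditioned medium of S16 cells; 0% = DMSO and -100% = no enzyme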
Procedure, shortened: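 qHTS format, against NLuc in S16 cell-conditioned medium. Nano-Glo substrate 1:100 was added after 15 min at room temperature. Luminescence was taken after a further 5 min.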

Sequence of Glutathione peroxidase 1 (Homo sapiens) (P07203 whole entry, looked up): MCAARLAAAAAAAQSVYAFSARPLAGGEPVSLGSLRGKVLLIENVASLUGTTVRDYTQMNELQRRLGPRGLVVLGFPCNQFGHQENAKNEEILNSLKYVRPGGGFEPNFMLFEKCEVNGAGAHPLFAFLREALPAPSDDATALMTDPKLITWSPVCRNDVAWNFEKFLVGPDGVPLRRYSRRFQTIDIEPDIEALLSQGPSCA
Sequence of Phospholipid hydroperoxide glutathione peroxidase GPX4 (Homo sapiens) (P36969 whole entry, looked up): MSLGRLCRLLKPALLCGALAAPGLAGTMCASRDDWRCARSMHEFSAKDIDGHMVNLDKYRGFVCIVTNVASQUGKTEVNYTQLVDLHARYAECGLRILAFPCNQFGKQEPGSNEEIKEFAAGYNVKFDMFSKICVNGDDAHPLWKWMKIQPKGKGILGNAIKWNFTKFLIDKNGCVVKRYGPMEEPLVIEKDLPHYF

C=C1CCC2C(C)(C(=O)O)CCCC2(C)C1CC/C(C)=C\CO (stereo not given)
inactive: Potency [1] | Potency [2] | Potency [3] | Potency [4] | Potency [5]

CC1(C)CC[C@]2(C(=O)O[C@@H]3O[C@H](CO)[C@@H](O)[C@H](O)[C@H]3O)CC[C@]3(C)C(=CCC4[C@@]5(C)C[C@H](O)[C@H](O[C@@H]6OC[C@@H](O)[C@H](O)[C@H]6O)[C@@](C)(CO)C5CC[C@]43C)C2C1 (stereo not given in full)
inactive: Potency [1] | Potency [2] | outcome [3] inactive [at 11.6 µM] | activity change, negative = thiol reactive [4] 298% [at 11.5 µM] | activity, negative = inhibition [5] 3.66% [at 11.6 µM]

CC1(C(=O)O)CCCC2(C)C3CC4C5CC3(CCC12)CC45C (stereo not given)
inactive: Potency [1] | Potency [2] | Potency [3] | Potency [4] | Potency [5]

COc1ccccc1CN[C@H]1CCCN[C@H]1c1ccccc1
inactive: Potency [1] | Potency [2] | Potency [3] | Potency [4] | Potency [5]

CC(C)(OC1OC(CO)C(O)C(O)C1O)C1CCC(O)(CO)C2CC(=O)C(C)(O)C2C1 (stereo not given)
inactive: Potency [1] | Potency [2] | Potency [3] | Potency [4] | Potency [5]

Cc1nc2ccccc2c(-c2ccc3c4c(ccnc24)CCO3)c1[C@H](OC(C)(C)C)C(=O)O
inactive: Potency [1] | Potency [2] | Potency [3] | Potency [4] | Potency [5]

Cc1onc(-c2ccccc2Cl)c1C(=O)N(C)c1ccc(Cl)cc1
inactive: Potency [1] | Potency [2] | Potency [3] | Potency [4] | Potency [5]

CC(C)C(O)(CO)CCO[C@@H]1O[C@H](CO[C@H]2OC[C@](O)(CO)[C@H]2O)[C@@H](O)[C@H](O)[C@H]1O (stereo not given in full)
inactive: Potency [1] | Potency [2] | Potency [3] | Potency [4] | Potency [5]
